Most compounds without a hit are left out; they make up all but 10% or so of the library.
Lamin A splicing – modulators of lamin A splicing; HeLa LMNA splicing GFP/RFP minigene ratio, 48 h; Potency, µM (top dose mostly 46.1 µM), inactives show top-dose ratio change, negative = inhibition, hits mostly inhibitors; hit rate 0.01% among 200,000; AID 1487; active = well fitted inhibition curve with a large enough effect in the signal ratio, with a control signal flat, not every such curve was filed as active; inconclusive = small, poorly fitted or top-dose-only effect, or effect the other way, or a change in a side signal; the % refers to the signal ratio; note: potency is the fitted concentration of half-maximal effect
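S3 HeLa cells stably expressing lamin A-EGFP splicing minigene plus DsRed2, 600 cells/well, 48 h compound exposure at 37C. Laser-scanning cytometry; analysed as GFP (500-530 nm)/RFP (575-640 nm) total intensity ratio; 0.5% DMSO vehicle.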
ALOX12 inhib – inhibitors of human 12-lipoxygenase (ALOX12); P18054; purified 12-hLO, xylenol orange hydroperoxide absorbance; Potency, µM (highest dose often 57.1 µM), for inactives: top-dose activity change, negative = inhibition, hits mostly inhibitors; hit rate 0.12% among 150,000; AID 1452; active = well fitted inhibition curve with a large enough effect; inconclusive = small, poorly fitted or top-dose-only effect; note: potency is the fitted concentration of half-maximal effect; nearly all actives have a fitted effect of over 55% in size
Target sequence (P18054 whole entry, looked up): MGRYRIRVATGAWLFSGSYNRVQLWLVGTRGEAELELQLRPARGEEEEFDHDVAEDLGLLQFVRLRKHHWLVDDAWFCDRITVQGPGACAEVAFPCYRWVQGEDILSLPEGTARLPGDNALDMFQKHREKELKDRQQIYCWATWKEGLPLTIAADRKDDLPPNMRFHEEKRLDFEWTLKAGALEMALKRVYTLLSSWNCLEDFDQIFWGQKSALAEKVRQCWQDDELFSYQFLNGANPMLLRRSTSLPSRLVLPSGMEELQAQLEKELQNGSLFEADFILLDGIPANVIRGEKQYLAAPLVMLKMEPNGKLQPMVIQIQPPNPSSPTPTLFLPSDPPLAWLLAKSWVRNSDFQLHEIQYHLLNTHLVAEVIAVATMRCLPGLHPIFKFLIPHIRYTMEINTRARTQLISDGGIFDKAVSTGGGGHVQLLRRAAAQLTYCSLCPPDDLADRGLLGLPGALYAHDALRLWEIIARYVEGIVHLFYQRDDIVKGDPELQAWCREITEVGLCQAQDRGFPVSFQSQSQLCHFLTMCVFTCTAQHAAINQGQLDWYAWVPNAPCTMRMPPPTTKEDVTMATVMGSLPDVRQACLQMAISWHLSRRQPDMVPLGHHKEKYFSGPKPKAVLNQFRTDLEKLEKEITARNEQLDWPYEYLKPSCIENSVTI
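Hydroperoxide formation by human 12-lipoxygenase from 40 uM arachidonic acid was followed colorimetrically via ferric-xylenol orange complex, using the 573/405 nm absorbance ratio. Enzyme concentration was 150 nM, with 30 min reaction at room temperature.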
HPGD block – HPGD (human) dehydrogenase inhibition | P15428 | purified HPGD, NADH fluorescence kinetic, PGE2 substrate | Potency, µM, inactives show top-dose activity change, negative = inhibition, usual class: inhibitors | hit rate 4.3% among 150,000 | AID 894; note: potency is the fitted concentration of half-maximal effect
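NADH formation kinetics: reaction with 30 uM PGE2 and 1 mM NAD+ (final), 20 nM enzyme, Tris-HCl pH 8 with Tween 20, after 15 min compound preincubation at room temperature. Fluorescence change, last versus first of five reads.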
PNC inhibitor – blocks assembly of the perinucleolar compartment. activity change (PNC), negative = inhibition, % at 10 µM. PC3M PTB-GFP, PNC prevalence imaging, 16 h; hits give low values. hit rate 3.1% among 140,000. AID 2417;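 active = readout at or below -70, meaning at least 70% loss of cells showing the perinucleolar compartment, a nuclear body marking cancer cells; inconclusive = readout between -30 and a set limit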;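 note: plate controls were DMSO wells for no effect and camptothecin positive control wells for full effect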
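Read-out is percentage of cells bearing a perinucleolar compartment, from automated 20x imaging of fixed, Hoechst-stained PC3M PTB-GFP cells. Cells were seeded 4 h, then exposed 16 h to compound (23 nl of library stock) in duplicate plates.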
ALDH1A1 block – blocks purified human ALDH1A1 activity. AID 1030. hit rate 7.3% among 220,000. Purified ALDH1A1, NADH fluorescence, propionaldehyde substrate. Potency, µM (series often up to 75.3 µM), without a hit: at the highest dose activity, negative = inhibition, actives largely listed as inhibitors;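 note: potency is the fitted concentration of half-maximal effect; plate controls were no enzyme wells and a reference inhibitor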
* marks the source's active call; other numbers are inactive results; ? = inconclusive; . = not tested or not shown; ! = not active in a repeat; [ ] = remark or other dose. Unless noted, calls come from the whole dose curve; as a rule, active = well fitted inhibition curve with a large enough effect (not every such curve was filed as active); inconclusive = small, poorly fitted or top-dose-only effect, or another doubt; inactive = no such curve, though single readings can be large or run the other way. Unless noted, % is set by controls: 0 for no effect and ±100 for the full control effect.

SMILES	Lamin A splicing	ALOX12 inhib	HPGD block	PNC inhibitor	ALDH1A1 block
CC[C@H](C)[C@@H]1O[C@]2(CC[C@@H]1C)C[C@H]1C[C@H](CC=C(C)[C@@H](O[C@H]3C[C@H](OC)[C@H](O[C@H]4C[C@H](OC)[C@H](O)[C@H](C)O4)[C@H](C)O3)[C@@H](C)C=CC=C3CO[C@@H]4[C@@H](O)C(C)=C[C@H](C(=O)O1)[C@@]34O)O2	.	-1.7%	.	.	.
CN(C)/C=C1\C(=O)N(c2ccc(Cl)cc2)CS1(=O)=O	-0.2%	-5.8%	15.8µM*	?	4.9%
Cc1ccsc1/C=N/NC(=O)c1cc(-c2ccncc2)nc2ccccc12	?	5.2%	-20.6%	-109.0*	?
CCn1c(COc2ccc(C)cc2)nnc1SCC(=O)NNC(=O)c1ccc(OC)cc1	?	-0.9%	0.7%	-82.7*	-8.0%
CCOc1ccccc1NC(=O)CSc1nnc2[nH]c(=O)cc(-c3ccccc3)n12	2.5%[46 µM]	.	.	.	.
O=S1(=O)CCC(NC(=S)N2CCOCC2)C1 (configuration not stated)	-1.3%	-2.4%	-6.8%	-101.7*	-2.9%
COc1ccc(N(C(=O)Cc2cccs2)C2C=CS(=O)(=O)C2)cc1 (configuration not stated)	23.3%[46 µM]	.	.	.	28.2µM*
COc1ccc(-c2noc(CCC(=O)NCCN(C)Cc3ccccc3)n2)cc1	13.4%	-3.0%	15.8µM*	34.2	6.7%
CCC(=O)Nc1ccc(Oc2ccc3c(c2)C(=O)N(c2ccc(O)cc2)C3=O)cc1	3.2%	-0.2%	-11.4%	-17.7	?
Cc1ccc(-n2nc(-c3cccs3)cc2C(=O)NCC2CCCO2)c(C)c1 (configuration not stated)	-13.4%	-6.0%	1µM*	18.2	20µM*
O=C(CN1CCN(c2ccc(Cl)cc2)CC1)Nc1ccc(F)c(F)c1	?	-6.9%	-5.5%	44.5	-1.5%
COC(=O)CN1C(=O)C(O)(CC(=O)c2ccc(Br)cc2)c2ccccc21 (configuration not stated)	-0.1%	1.8%	-3.6%	-7.9	0.355µM*
O=[N+]([O-])c1ccccc1/C=N/n1c(-c2cccnc2)n[nH]c1=S	?	1.9%	?	-22.2	?
CCNS(=O)(=O)c1ccc(NC(=O)c2ccc(Cn3cc([N+](=O)[O-])cn3)o2)cc1	.	.	.	.	18.9µM*
O=C(c1ccc(=O)n(Cc2ccccc2)n1)N1CCN(C/C=C/c2ccccc2)CC1	-22.6%	-4.8%	-2.5%	-106.7*	?
Clc1ccc(N=c2ssnc2Cl)cc1	?	?	1.78µM*	25.8	1.12µM*
Cc1cc(S(=O)(=O)N(Cc2ccccc2)Cc2ccc(N(C)C)cc2)ccc1-n1cnnn1	-13.6%	2.9%	-3.8%	-118.9*	?
CCCCC(=O)Nc1ccc2c3c(cccc13)C(=O)N2CC	?	-3.0%	-15.4%	23.3	7.08µM*
O=C(NCCN1CCCC1)c1ccc(-n2c(=O)c(=O)[nH]c3ccccc32)cc1	.	-2.6%	-3.5%	.	5.7%
CCn1c(SCC(=O)Nc2ccc(C)cc2Br)nnc1-c1nonc1NC(C)=O	13.5%[46 µM]	.	.	.	.
COc1cccc(CNC(=O)C2CCCN(c3nn4cc(-c5ccc(C)cc5)nc4s3)C2)c1 (configuration not stated)	10.4%[46 µM]	.	.	.	.
O=C(C1CCN(S(=O)(=O)c2cccnc2)CC1)N1CCCCC1	3.3%	2.6%	20µM*	4.1	6.8%
COC(=O)CN1C(=O)C(O)(CC(=O)c2ccc(C)cc2)c2cc(Br)ccc21 (configuration not stated)	-6.3%	-1.5%	-11.7%	-4.6	20µM*
Cc1ccc(C)c(N2CCN(C(=O)c3cc(C)nc4c3c(C)nn4-c3ccccc3)CC2)c1	-15.0%[46 µM]	.	.	.	.
CC(SCC(=O)Nc1ccc(S(=O)(=O)N2CCCCC2)cc1)C(=O)O (configuration not stated)	3.0%	-3.3%	-2.0%	-6.8	28.2µM*
SMILES	Lamin A splicing	ALOX12 inhib	HPGD block	PNC inhibitor	ALDH1A1 block
CCN(CC)S(=O)(=O)c1ccc(N2CCOCC2)c(NC(=O)c2ccccc2)c1	?	1.3%	-19.0%	10.5	?
CC(C)[C@@H](CC(=O)N[C@@H]1CCCC[C@H]1C(=O)N[C@H](CC(=O)N[C@@H](CCC(=O)O)CC(=O)O)Cc1ccccc1)NC(=O)C[C@H](CO)NC(=O)[C@@H]1CCCC[C@H]1N	.	4.3%	-6.5%	.	2.8%
O[C@@H]([C@H](O)[C@@H](O)CBr)[C@@H](O)CBr	.	1.0%	0.3%	.	?
CC(=O)N/C(=C/c1ccc(OS(=O)(=O)c2ccc(C)cc2)cc1)C(=O)NCCCO	1.3%[46 µM]	.	.	.	2.24µM*
O=C(N/N=C/c1cccc([N+](=O)[O-])c1)c1cnccn1	-2.9%	-3.7%	-5.9%	?	7.6%
Cc1ccc(NC2c3ncccc3C(=O)N2c2ccccc2C)cc1C (configuration not stated)	5.3%	-23.2%	15.8µM*	7.6	?
O=C(c1cc2ccccc2oc1=O)N(Cc1ccco1)Cc1cccs1	-4.2%	-9.6%	-4.0%	-4.5	?
C=CCn1c(SCc2cc(C(C)=O)ccc2OCC)nc2ccccc2c1=O	?	1.1%	-11.7%	?	2.24µM*
O=C(O)c1c(C(=O)O)c2ccccc2[nH]c1=O	.	.	-18.6%	.	-5.4%
COc1cc([N+](=O)[O-])cc2cc(C(=O)N3CCN=C3c3ccccc3)c(=O)oc12	.	.	.	.	8.0%
Cc1sc2nc(SCC(=O)NCc3ccco3)[nH]c(=O)c2c1C	-11.1%	-7.6%	7.94µM*	13.4	-5.9%
COC(=O)N1CCC[C@@]2(CCN(Cc3nccs3)C2)C1	.	0.0%	0.6%	.	7.8%
COc1ccc(S(=O)(=O)NCC(c2ccco2)S(=O)(=O)c2ccc(C)cc2)cc1C (configuration not stated)	-22.0%[46 µM]	.	.	.	.
COc1ccc(NC(=O)Cn2ncc(Cl)c(Cl)c2=O)cc1S(=O)(=O)N1CCOCC1	?	-3.9%	-3.7%	-25.9	11.2µM*
NC(=O)NCCC1=CCCCC1	7.6%	1.6%	0.4%	34.4	-3.1%
Cc1cc(C)c2c(=O)nc(SCc3ccccc3C)n(C3CC3)c2n1	-12.6%[46 µM]	.	.	.	.
CCOC(CNC(=O)c1ccc2c(c1)ncn2-c1ccc(F)c(F)c1)OCC	15.3%[46 µM]	.	.	.	8.8%
S=c1[nH]c(-c2ccc(Cl)cc2)cs1	13.6%[46 µM]	.	.	.	3.16µM*
COc1ccc(CCNC(=O)c2c(C)oc3nc(C)nc(N4CCOCC4)c23)cc1OC	-15.7%[46 µM]	.	.	.	.
COC(=O)N/N=C/c1ccc(-c2ccc(C)c(Cl)c2)o1	-6.5%	-5.4%	14.1µM*	3.3	-11.3%
Cc1c2c(n3c(nc4ccccc43)c1C#N)N(c1ccccc1)CC2	?	-3.8%	-23.0%	-94.6*	?
O=C(c1ccc(-n2cccc2)cc1)N1CCN(Cc2ccccc2)CC1	3.4%	9.6%	-11.7%	23.9	-10.1%
Cc1ccc(S(=O)(=O)N/N=C/c2ccc(OC3CSC3)cc2)cc1	12.1%	-2.0%	-8.6%	-15.8	-3.4%
Cc1[nH]nc2c1C(c1cccnc1)N(c1ccc(Br)cc1)C2=O (configuration not stated)	-17.1%	17.7%	-11.7%	-83.1*	-4.7%
Cc1cccc(NC(=O)CSc2nc(-c3ccccc3)c(C#N)c(=O)[nH]2)c1C	15.9%	-2.1%	-14.8%	32.3	-9.2%
